Many of the other results were omitted from the sample, so hits are more common in it than they were.
miR122 inh – activators of miR-122 sensor in Huh7 cells; Huh7 psiCHECK-miR122 Renilla luciferase sensor, 48 h; activation, % at 12.5 µM; hit rate 0.14% among 340,000;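 active = mean activation of 30% or more, with every replicate also reaching 30%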;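 note: 0% = median of neutral control wells and 100% = median of positive control wells; higher luciferase signal means stronger suppression of miR-122 activity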
Active calls of the source: *.

SMILES | miR122 inh
COc1ccc(NC(C)=O)cc1S(=O)(=O)Nc1ccc(S(=O)(=O)N2CCCCC2)cc1 | -125.7
COc1ccc(-c2c(-c3ccccc3)c(C(=O)C(=O)NCCCN(C)C)n3ccc4cc(OC)c(OC)cc4c23)cc1OC | 37.5*
CCCNC(=O)N(C)C[C@H]1Oc2cc(C#Cc3cccc(F)c3)ccc2S(=O)(=O)N([C@H](C)CO)C[C@H]1C | 2.7
C[C@H]1CN([C@@H](C)CO)C(=O)c2cc(-c3ccc(F)cc3)cnc2O[C@H]1CN(C)CC1CCOCC1 | -6.6
CNC[C@@H]1Oc2ncc(C#Cc3ccncc3)cc2C(=O)N([C@H](C)CO)C[C@@H]1C | 2.1
CO[C@H]1CN(C)C(=O)c2cc(NC(=O)c3nc4ccccc4s3)ccc2OC[C@H](C)N(Cc2ccncc2)C[C@H]1C | -9.5
C[C@H]1CN([C@@H](C)CO)S(=O)(=O)c2ccc(-c3ccc(C(=O)N(C)C)cc3)cc2O[C@@H]1CN(C)C | 1.6
C[C@H](CO)N1C[C@H](C)[C@H](CN(C)C(=O)Nc2ccc3c(c2)OCO3)Oc2cc(C#Cc3ccccc3)ccc2S1(=O)=O | 2.4
C[C@@H]1CN([C@@H](C)CO)S(=O)(=O)c2ccc(-c3cccc(C(=O)N(C)C)c3)cc2O[C@H]1CN(C)C(=O)Nc1ccccc1 | -7.2
COCC(=O)N(C)C[C@@H]1Oc2cc(-c3cccc(F)c3)ccc2S(=O)(=O)N([C@@H](C)CO)C[C@H]1C | -2.2
Cc1ccc(S(=O)(=O)N(C)C[C@H]2Oc3ncc(C#CCC(C)C)cc3C(=O)N([C@H](C)CO)C[C@@H]2C)cc1 | -54.0
C[C@@H]1CN([C@@H](C)CO)C(=O)c2cc(/C=C/c3ccccc3)cnc2O[C@H]1CN(C)C(=O)C1CCOCC1 | -3.3
Cc1c(NC(=O)/C=C/c2cn(-c3ccccc3)nc2-c2ccccc2)c(=O)n(-c2ccccc2)n1C | 37.3*
COCC(=O)N(C)C[C@@H]1Oc2cc(-c3cccc(F)c3)ccc2S(=O)(=O)N([C@H](C)CO)C[C@H]1C | -2.7
CCCNC(=O)N(C)C[C@H]1Oc2ncc(C#CCC(C)C)cc2C(=O)N([C@@H](C)CO)C[C@H]1C | -1.0
C[C@H]1CN([C@@H](C)CO)S(=O)(=O)c2ccc(C#Cc3ccccc3F)cc2O[C@@H]1CN(C)C(=O)Cc1ccccc1 | -12.2
O=C(Cc1cccc2ccccc12)Nc1ccc(OC(F)F)c(Cl)c1 | -94.0
CC1(C)CC(=O)c2cnc(NC(=O)c3ccco3)nc2C1 | 37.6*
CO[C@@H]1CN(C)C(=O)c2ccc(NC(=O)c3ccc(Oc4ccccc4)cc3)cc2OC[C@H](C)NC[C@@H]1C | 36.6*
Cc1ccc(S(=O)(=O)N(C)C[C@H]2Oc3cc(-c4cccc(F)c4)ccc3S(=O)(=O)N([C@@H](C)CO)C[C@H]2C)cc1 | -4.2
COc1ccccc1S(=O)(=O)N(C)C[C@@H]1Oc2cc(/C=C/c3ccccc3)ccc2S(=O)(=O)N([C@H](C)CO)C[C@H]1C | -3.9
CCC(=O)N(C)C[C@@H]1Oc2cc(-c3cccnc3)ccc2S(=O)(=O)N([C@@H](C)CO)C[C@H]1C | -18.7
COc1cnc(-c2ccccn2)nc1Sc1ccccc1Cl | 39.3*
C[C@@H]1CN([C@H](C)CO)S(=O)(=O)c2ccc(-c3ccc(C(=O)N(C)C)cc3)cc2O[C@@H]1CN(C)C(=O)C1CCOCC1 | 19.9
CN1C(=O)c2cc(NC(=O)Cc3cccs3)ccc2OC[C@@H]2O[C@@H](CC(=O)NCC3CCCCC3)CC[C@@H]21 | -195.6
SMILES | miR122 inh
CC(C)NC(=O)N(C)C[C@@H]1Oc2cc(-c3ccccc3)ccc2S(=O)(=O)N([C@@H](C)CO)C[C@@H]1C | -16.0
C[C@@H]1CN([C@@H](C)CO)S(=O)(=O)c2ccc(C#CC3(O)CCCC3)cc2O[C@@H]1CN(C)C(=O)c1cccnc1 | 47.0*
CO[C@@H]1CN(C)C(=O)c2ccc(NC(C)=O)cc2OC[C@@H](C)N(S(C)(=O)=O)C[C@H]1C | -3.9
COc1ccc(-c2cnc3c(c2)C(=O)N([C@@H](C)CO)C[C@@H](C)[C@@H](CN(C)C(=O)Cc2ccccc2)O3)cc1 | -6.8
C[C@@H]1CN([C@H](C)CO)S(=O)(=O)c2ccc(-c3ccncc3)cc2O[C@H]1CN(C)Cc1ccccn1 | -3.0
C[C@H]1CN([C@@H](C)CO)S(=O)(=O)c2ccc(C#Cc3ccncc3)cc2O[C@@H]1CN(C)S(=O)(=O)c1ccccc1 | -105.5
CCCNC(=O)Nc1ccc2c(c1)C(=O)N(C)[C@H]1CC[C@@H](CC(=O)NCC3CCCCC3)O[C@@H]1CO2 | 41.7*
C[C@@H]1CN([C@H](C)CO)C(=O)c2cc(C#Cc3cccc(F)c3)cnc2O[C@@H]1CN(C)CC1CCOCC1 | -0.3
COc1cccc(-c2ccc3c(c2)O[C@H](CN(C)C(=O)C2CCOCC2)[C@H](C)CN([C@@H](C)CO)S3(=O)=O)c1 | 38.6*
COCC(=O)N(C)C[C@H]1Oc2cc(-c3ccc(C#N)cc3)ccc2S(=O)(=O)N([C@@H](C)CO)C[C@H]1C | 50.8*
C[C@H](CO)N1C[C@H](C)[C@H](CN(C)Cc2ccccn2)Oc2ncc(C#Cc3ccc(F)cc3)cc2C1=O | 8.5
C[C@H](CO)N1C[C@H](C)[C@H](CN(C)C(=O)Cc2ccncc2)Oc2ncc(C#CCN(C)C)cc2C1=O | -6.0
CCC(=O)Nc1ccc2c(c1)OC[C@@H](C)N(C(=O)c1ccncc1)C[C@H](C)[C@H](OC)CN(C)C2=O | 1.5
CN1C(=O)c2cc(NC(=O)NCc3ccccc3)ccc2OC[C@@H]2O[C@H](CC(=O)NCC3CCCCC3)CC[C@@H]21 | -173.3
CC(OC(=O)c1cccc(S(=O)(=O)Nc2cccc(C(F)(F)F)c2)c1)C(=O)Nc1ccc2c(c1)OCCO2 (centres undefined) | -101.3
COc1ccccc1C#Cc1ccc2c(c1)O[C@H](CN(C)Cc1ccncc1)[C@@H](C)CN([C@H](C)CO)S2(=O)=O | 1.9
C/C=C/c1ccc2c(c1)O[C@H](CN(C)C(=O)Cc1cccnc1)[C@H](C)CN([C@H](C)CO)S2(=O)=O | 42.6*
COc1ccc(OC)c(Nc2nc(N)nc(CCl)n2)c1 | 31.8*
C[C@@H]1CN([C@H](C)CO)C(=O)c2cc(C#Cc3cccnc3)cnc2O[C@@H]1CN(C)S(C)(=O)=O | -5.9
CCCNC(=O)N1C[C@@H](C)[C@H](OC)CN(C)C(=O)c2cc(NS(=O)(=O)CC)ccc2OC[C@@H]1C | 0.7
Cc1ccc(-c2ccc3c(c2)O[C@H](CN(C)Cc2cccc(C(=O)O)c2)[C@H](C)CN([C@H](C)CO)S3(=O)=O)cc1 | -16.1
COCC#Cc1ccc2c(c1)O[C@@H](CN(C)Cc1cncnc1)[C@H](C)CN([C@@H](C)CO)S2(=O)=O | -2.3
C[C@H](CO)N1C[C@H](C)[C@H](CN(C)C(=O)Cc2cccnc2)Oc2ncc(-c3ccncc3)cc2C1=O | 8.4
CCCCCOC(=O)c1[nH]c2c(c1C)C(=O)CC(c1ccco1)C2 (centres undefined) | -121.0
O=C(Cn1c(=O)c2ccccc2n(CC(=O)N2CCCCC2)c1=O)N1CCCCC1 | 59.9*
CO[C@@H]1CN(C)C(=O)c2ccc(NC(C)=O)cc2OC[C@@H](C)N(C(=O)c2ccccc2F)C[C@H]1C | 35.2*
C[C@@H]1CN([C@H](C)CO)S(=O)(=O)c2ccc(C#Cc3ccccc3F)cc2O[C@@H]1CN(C)C(=O)Cc1ccncc1 | 52.1*
CCC(=O)N(C)C[C@H]1Oc2cc(-c3cccnc3)ccc2S(=O)(=O)N([C@@H](C)CO)C[C@@H]1C | -7.3
C[C@H]1CN([C@@H](C)CO)C(=O)c2cc(-c3ccccc3F)cnc2O[C@@H]1CN(C)Cc1ccccc1F | 6.7
COc1cccc(NC(=O)N(C)C[C@H]2Oc3ncc(C#Cc4cccnc4)cc3C(=O)N([C@@H](C)CO)C[C@@H]2C)c1 | 5.0
